{
  "source": "the supplement of paper PMC8728848",
  "binders": {"B1": {"name": "MXA PilAct-eGFP (Myxococcus xanthus), Q59589 (protein)", "chain": "MRVSRFNPRNRGFTLIELMIVVAIIGILAAIAIPNFIKFQARSKQSEAKTNLKALYTAQKSFFSEKDRYSDFANEIGFAPERGNRYGYRVSAAAGDCEVRNAADLPVPAAGVPCISNDSFRFGANSAIDDPTPVVARFVPQGAAGWNTTLGVQPTIADCPNCNFFAGARGNADNEATFDDWVIAGFEGSGQVGPCSEAGNVASGTPYNTRNDVACDGAAQ"}},
  "assay_in_all_cases": "glycan array binding signal (z-score within array); higher = stronger binding",
  "details_in_all_cases": "glycan notation: IUPAC condensed, linker removed",
  "key": {"GalNAc(a1-3)GalNAc": {"molecular_target": "GalNAc(a1-3)GalNAc", "how_it_was_run": "(§1)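 The Consortium for Functional Glycomics database supplied 3228 glycan arrays, of which those lacking an available protein sequence were dropped. The binding signal, a within-array Z-score, was averaged across arrays of the same protein sequence and across linkers. Negative scores can be read as non-binding.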"}, "GalNAc6S(b1-4)GlcNAc": {"molecular_target": "GalNAc6S(b1-4)GlcNAc", "how_it_was_run": "as §1"}, "Glc(b1-6)Glc": {"molecular_target": "Glc(b1-6)Glc", "how_it_was_run": "as §1"}, "[1]": {"molecular_target": "GlcNAc(a1-3)Gal(b1-4)GlcNAc", "how_it_was_run": "as §1"}, "[2]": {"molecular_target": "GlcNAc(a1-4)Gal(b1-4)GlcNAc(b1-3)Gal(b1-4)GlcNAc(b1-3)Gal(b1-4)GlcNAc", "how_it_was_run": "as §1"}, "[3]": {"molecular_target": "GlcNAc(a1-4)Gal(b1-4)GlcNAc(b1-3)Gal(b1-4)[Fuc(a1-3)]GlcNAc(b1-3)Gal(b1-4)[Fuc(a1-3)]GlcNAc", "how_it_was_run": "as §1"}, "[4]": {"molecular_target": "GlcNAc(b1-2)Man(a1-3)[GlcNAc(b1-2)Man(a1-6)]Man(b1-4)GlcNAc(b1-4)GlcNAc", "how_it_was_run": "as §1"}, "[5]": {"molecular_target": "GlcNAc(b1-3)Gal(b1-4)GlcNAc(b1-3)Gal(b1-4)GlcNAc(b1-3)Gal(b1-4)GlcNAc(b1-2)Man(a1-3)[GlcNAc(b1-3)Gal(b1-4)GlcNAc(b1-3)Gal(b1-4)GlcNAc(b1-3)Gal(b1-4)GlcNAc(b1-2)Man(a1-6)]Man(b1-4)GlcNAc(b1-4)GlcNAc", "how_it_was_run": "as §1"}, "[6]": {"molecular_target": "GlcNAc(b1-3)Gal(b1-4)GlcNAc(b1-3)Gal(b1-4)GlcNAc(b1-3)Gal(b1-4)GlcNAc(b1-3)Gal(b1-4)GlcNAc(b1-2)[GlcNAc(b1-3)Gal(b1-4)GlcNAc(b1-3)Gal(b1-4)GlcNAc(b1-3)Gal(b1-4)GlcNAc(b1-3)Gal(b1-4)GlcNAc(b1-6)]Man(a1-6)[GlcNAc(b1-3)Gal(b1-4)GlcNAc(b1-3)Gal(b1-4)GlcNAc(b1-3)Gal(b1-4)GlcNAc(b1-3)Gal(b1-4)GlcNAc(b1-2)Man(a1-3)]Man(b1-4)GlcNAc(b1-4)[Fuc(a1-6)]GlcNAc", "how_it_was_run": "as §1"}, "[7]": {"molecular_target": "GlcNAc(b1-3)Gal(b1-4)GlcNAc(b1-3)[GlcNAc(b1-3)Gal(b1-4)GlcNAc(b1-3)]GalNAc", "how_it_was_run": "as §1"}, "Kdn(a2-3)Gal(b1-3)GlcNAc": {"molecular_target": "Kdn(a2-3)Gal(b1-3)GlcNAc", "how_it_was_run": "as §1"}, "Kdn(a2-3)Gal(b1-4)GlcNAc": {"molecular_target": "Kdn(a2-3)Gal(b1-4)GlcNAc", "how_it_was_run": "as §1"}, "[8]": {"molecular_target": "Man(a1-3)[Man(a1-6)]Man(a1-6)[Man(a1-3)]Man(b1-4)GlcNAc(b1-4)GlcNAc", "how_it_was_run": "as §1"}, "[9]": {"molecular_target": "Neu5Ac(a2-3)Gal(b1-3)GlcNAc(b1-6)GalNAc", "how_it_was_run": "as §1"}, "[10]": {"molecular_target": "Neu5Ac(a2-3)Gal(b1-3)[Fuc(a1-4)]GlcNAc", "how_it_was_run": "as §1"}, "[11]": {"molecular_target": "Neu5Ac(a2-3)Gal(b1-4)[Fuc(a1-3)]GlcNAc", "how_it_was_run": "as §1"}, "[12]": {"molecular_target": "Neu5Ac(a2-3)Gal(b1-4)[Fuc(a1-3)]GlcNAc(b1-3)Gal(b1-4)GlcNAc", "how_it_was_run": "as §1"}, "[13]": {"molecular_target": "Neu5Ac(a2-6)Gal(b1-4)GlcNAc(b1-2)Man(a1-3)[GlcNAc(b1-4)][Neu5Ac(a2-6)Gal(b1-4)GlcNAc(b1-2)Man(a1-6)]Man(b1-4)GlcNAc(b1-4)GlcNAc", "how_it_was_run": "as §1"}, "[14]": {"molecular_target": "Neu5Ac(a2-6)Gal(b1-4)GlcNAc(b1-2)Man(a1-3)[Man(a1-6)]Man(b1-4)GlcNAc(b1-4)GlcNAc", "how_it_was_run": "as §1"}, "[15]": {"molecular_target": "Neu5Ac(a2-6)Gal(b1-4)GlcNAc(b1-2)Man(a1-6)Man(b1-4)GlcNAc(b1-4)GlcNAc", "how_it_was_run": "as §1"}, "[16]": {"molecular_target": "Neu5Ac(a2-6)Gal(b1-4)GlcNAc(b1-2)[Neu5Ac(a2-6)Gal(b1-4)GlcNAc(b1-4)]Man(a1-3)[GlcNAc(b1-4)][Neu5Ac(a2-6)Gal(b1-4)GlcNAc(b1-2)[Neu5Ac(a2-6)Gal(b1-4)GlcNAc(b1-6)]Man(a1-6)]Man(b1-4)GlcNAc(b1-4)GlcNAc", "how_it_was_run": "as §1"}, "[17]": {"molecular_target": "Neu5Ac(a2-6)Gal(b1-4)GlcNAc(b1-2)[Neu5Ac(a2-6)Gal(b1-4)GlcNAc(b1-4)]Man(a1-3)[GlcNAc(b1-4)][Neu5Ac(a2-6)Gal(b1-4)GlcNAc(b1-4)Man(a1-6)]Man(b1-4)GlcNAc(b1-4)GlcNAc", "how_it_was_run": "as §1"}, "[18]": {"molecular_target": "Neu5Ac(a2-6)GlcNAc(b1-4)GlcNAc(b1-4)GlcNAc", "how_it_was_run": "as §1"}, "[19]": {"molecular_target": "Neu5Ac(a2-8)Neu5Ac(a2-3)[GalNAc(b1-4)]Gal(b1-4)Glc", "how_it_was_run": "as §1"}, "[20]": {"molecular_target": "Neu5Ac9Ac(a2-3)Gal(b1-3)GlcNAc", "how_it_was_run": "as §1"}, "[21]": {"molecular_target": "Neu5Gc(a2-3)Gal(b1-3)GlcNAc", "how_it_was_run": "as §1"}},
  "note": "About 410 targets per protein were measured; listed, in parts, are those with the strongest signals and a random draw of the rest.",
  "data": [
    {"binder": "B1", "values": [
      {"measurement": "glycan array binding signal (z-score)", "setting": "GalNAc(a1-3)GalNAc", "result": -1.12},
      {"measurement": "glycan array binding signal (z-score)", "setting": "GalNAc6S(b1-4)GlcNAc", "result": 0.26},
      {"measurement": "glycan array binding signal (z-score)", "setting": "Glc(b1-6)Glc", "result": 1.37},
      {"measurement": "glycan array binding signal (z-score)", "setting": "[1]", "result": -0.245},
      {"measurement": "glycan array binding signal (z-score)", "setting": "[2]", "result": 0.596},
      {"measurement": "glycan array binding signal (z-score)", "setting": "[3]", "result": 1.45},
      {"measurement": "glycan array binding signal (z-score)", "setting": "[4]", "result": 0.002},
      {"measurement": "glycan array binding signal (z-score)", "setting": "[5]", "result": 3.99},
      {"measurement": "glycan array binding signal (z-score)", "setting": "[6]", "result": 3.85},
      {"measurement": "glycan array binding signal (z-score)", "setting": "[7]", "result": -0.168},
      {"measurement": "glycan array binding signal (z-score)", "setting": "Kdn(a2-3)Gal(b1-3)GlcNAc", "result": 0.462},
      {"measurement": "glycan array binding signal (z-score)", "setting": "Kdn(a2-3)Gal(b1-4)GlcNAc", "result": -0.846},
      {"measurement": "glycan array binding signal (z-score)", "setting": "[8]", "result": -0.784},
      {"measurement": "glycan array binding signal (z-score)", "setting": "[9]", "result": -0.507},
      {"measurement": "glycan array binding signal (z-score)", "setting": "[10]", "result": -0.236},
      {"measurement": "glycan array binding signal (z-score)", "setting": "[11]", "result": -0.025},
      {"measurement": "glycan array binding signal (z-score)", "setting": "[12]", "result": -0.9},
      {"measurement": "glycan array binding signal (z-score)", "setting": "[13]", "result": -1.03},
      {"measurement": "glycan array binding signal (z-score)", "setting": "[14]", "result": 3.09},
      {"measurement": "glycan array binding signal (z-score)", "setting": "[15]", "result": 2.91},
      {"measurement": "glycan array binding signal (z-score)", "setting": "[16]", "result": -0.369},
      {"measurement": "glycan array binding signal (z-score)", "setting": "[17]", "result": -0.544},
      {"measurement": "glycan array binding signal (z-score)", "setting": "[18]", "result": -0.645},
      {"measurement": "glycan array binding signal (z-score)", "setting": "[19]", "result": 3.6},
      {"measurement": "glycan array binding signal (z-score)", "setting": "[20]", "result": 4.29},
      {"measurement": "glycan array binding signal (z-score)", "setting": "[21]", "result": 0.057}
    ]}
  ]
}
